The source of these data is PubChem BioAssay (NCI).

The panel holds about 83,000 compounds, 20% with a hit somewhere; the sample as a whole holds those more often.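 48-hour exposure, single concentration, 96-well plates; percent growth endpoint where 0 means no net growth. Active: below 10.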 Unmarked numbers belong to inactive results. Calls of active or inactive are those of the source.

Test systems include SK-MEL-2 melanoma; EKVX NSCLC; SN12C renal; UO-31 renal; TK-10 renal; ACHN renal; CAKI-1 renal; A498 renal; CCRF-CEM leukemia; MOLT-4 leukemia.
Holding throughout (experiment): NCI-60 one-dose screen, 48 h (100 = growth as untreated, 0 = no growth, -100 = all killed)
Details in all cases: 10 µM unless noted

`C=CCCC1(C)NC(=O)NC1=O` (stereo not given): the growth was 102% with SK-MEL-2 melanoma; 105% in the test with EKVX NSCLC; 97.9% with SN12C renal; 97.8% in the test on UO-31 renal; 89.9% in the test with TK-10 renal; 112% in the test on ACHN renal. Further, the growth in the test on CAKI-1 renal was 93.3%; in the test with A498 renal it was 88.5%; in the test with CCRF-CEM leukemia it was 85.6%; in the test on MOLT-4 leukemia, 83.7%.

Consider `CCCCC(CC)COC(=O)C[N+](C)(C)CCOC(c1ccccc1)c1ccccc1` (stereo not given), for which the growth in the test with SK-MEL-2 melanoma was -26.9% (active); in the test on EKVX NSCLC it was 57.9%; in the test with SN12C renal it was 43.2%; with UO-31 renal it was 95.6%; in the test on TK-10 renal it was 53.7%; in the test with ACHN renal it was 101%. Besides, the growth was 97.4% with CAKI-1 renal, 101% in the test on A498 renal, 20.4% with CCRF-CEM leukemia and 40.7% in the test with MOLT-4 leukemia.

For the compound `CCN(CC)c1ccc(/C=C/C=C2\NC(=O)NC2=O)cc1`, the growth in the test with SK-MEL-2 melanoma was -13.5% (active); with EKVX NSCLC, 61.5%; in the test on SN12C renal, 47.4%; with UO-31 renal, 36.4%; in the test on TK-10 renal, 8.35% (active); in the test with ACHN renal, 47.2%. In addition, the growth is 16.7% with CAKI-1 renal, 22.4% with A498 renal, 40% with CCRF-CEM leukemia and 41.1% in the test with MOLT-4 leukemia.

On to `CCc1cccc(Cl)c1`, for which the growth was 118% in the test on SK-MEL-2 melanoma; 105% in the test with EKVX NSCLC; 90.6% with SN12C renal; 85.3% in the test on UO-31 renal; 107% with TK-10 renal; 98.9% in the test with ACHN renal. In addition, the growth is 108% with CAKI-1 renal, 120% with A498 renal, 88.2% in the test with CCRF-CEM leukemia and 98.1% in the test with MOLT-4 leukemia.

For `CC[C@]12C=CCN3CC[C@@]4(c5ccc(OC)cc5N(C)[C@H]4[C@@](O)(C(=O)OC)[C@@H]1OC(=O)CCC(=O)N[C@H](Cc1c[nH]c4ccccc14)C(=O)OC)[C@@H]32`, the growth was -48.8% [100 µM] (active) in the test with SK-MEL-2 melanoma; -58.7% [100 µM] (active) with EKVX NSCLC; -68.7% [100 µM] (active) with SN12C renal; -55.5% [100 µM] (active) in the test with UO-31 renal; -38.7% [100 µM] (active) in the test on TK-10 renal; -64.7% [100 µM] (active) in the test with ACHN renal. Further, the growth is -71% [100 µM] (active) with CAKI-1 renal, -49.9% [100 µM] (active) with A498 renal, 7.07% [100 µM] (active) in the test with CCRF-CEM leukemia and -12.4% [100 µM] (active) in the test with MOLT-4 leukemia.

Consider `O=C(Nc1cccc(F)c1)c1cc(=O)[nH]c2cc(Br)ccc12`, for which the growth with SK-MEL-2 melanoma is 41.2%; in the test with EKVX NSCLC it was 63%; in the test on SN12C renal, 60%; with UO-31 renal, 51.5%; in the test on TK-10 renal, 69.8%; in the test on ACHN renal, 57%. In addition, the growth is 33.8% in the test on CAKI-1 renal, 30.8% in the test on A498 renal, 58.8% in the test on CCRF-CEM leukemia and 45.8% in the test on MOLT-4 leukemia.

For `CCCCCN(CCCCC)CCCCCCCCN1CCCc2ccccc21`, the growth with SK-MEL-2 melanoma was 89.7%; with EKVX NSCLC, 76.7%; in the test with SN12C renal, 89.7%; in the test with UO-31 renal it was 62%; in the test on TK-10 renal, 89%; in the test with ACHN renal it was 91.1%. Further, the growth with CAKI-1 renal is 54.8%; in the test on A498 renal, 114%; in the test on CCRF-CEM leukemia, 81.7%; in the test with MOLT-4 leukemia, 27.7%.

Consider `O=C(Nc1cccc2ccccc12)c1cc2ccccc2cc1O`, for which the growth was 20.9% with SK-MEL-2 melanoma; 15% in the test with EKVX NSCLC; 7.28% (active) in the test with SN12C renal; -19.2% (active) with UO-31 renal; 34.4% in the test on TK-10 renal; 1.41% (active) in the test on ACHN renal. Also, the growth with CAKI-1 renal is -40% (active); in the test with A498 renal it was -13.8% (active); with CCRF-CEM leukemia, 17.1%; with MOLT-4 leukemia it was 21.4%.

As for `CC(=O)CC(=O)SC1=NCCS1`, the growth with SK-MEL-2 melanoma was 131%; with EKVX NSCLC, 111%; with SN12C renal it was 108%; in the test on UO-31 renal, 98.9%; in the test on TK-10 renal it was 110%; in the test on ACHN renal, 108%. The growth with CAKI-1 renal is 97.2%; in the test with A498 renal, 121%; with CCRF-CEM leukemia, 87.2%; in the test on MOLT-4 leukemia it was 98.8%.

Consider `CCOc1ccc2sc(NS(=O)(=O)c3ccc(N)cc3)nc2c1`, for which the growth in the test on SK-MEL-2 melanoma was 109%; in the test with EKVX NSCLC it was 103%; in the test on SN12C renal, 98.2%; with UO-31 renal it was 91.2%; in the test with TK-10 renal, 124%; with ACHN renal, 108%. The growth with CAKI-1 renal was 89.4%; in the test on A498 renal it was 115%; in the test with CCRF-CEM leukemia, 99.1%; with MOLT-4 leukemia, 104%.

As for `O=C(O)c1cccc(CN2CCN(c3cc4c(cc3F)c(=O)c(C(=O)O)cn4C3CC3)CC2)c1O`, the growth with SK-MEL-2 melanoma is 101%; with EKVX NSCLC, 100%; in the test with SN12C renal it was 102%; in the test with UO-31 renal it was 81.6%; in the test with TK-10 renal it was 96.6%; in the test on ACHN renal, 103%. Besides, the growth is 88.7% with CAKI-1 renal, 106% in the test on A498 renal, 101% in the test on CCRF-CEM leukemia and 105% in the test with MOLT-4 leukemia.

Take `O=C(Nc1ccc(Oc2ccc(F)cc2)c(Cl)c1)c1cccnn1`: the growth in the test with SK-MEL-2 melanoma was 77.7%; in the test on EKVX NSCLC it was 75%; in the test on SN12C renal, 63.8%; with UO-31 renal, 55%; in the test with TK-10 renal, 64.4%; with ACHN renal, 73.7%. Further, the growth in the test on CAKI-1 renal is 54.8%; in the test with A498 renal it was 61.1%; in the test on CCRF-CEM leukemia, 75.1%; in the test with MOLT-4 leukemia, 59.8%.
